Measurements as given in PubChem BioAssay.
Calls of active or inactive are those of the source.

How the values were obtained:
[1] = optical density shifts of acrAB sulA E. coli – strain DRC41, OD650, 48 h, E. coli filamentation inducer project, primary screen (AID 1152); conditions: higher = more signal, called active from +8 up or from −8 down;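 also: E. coli MC1000 strain DRC41 lacking acrAB efflux pump and sulA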
[2] = probe aLefty1 binding on compound microarray – biochemical, small-molecule microarray, 635/667 nm fluorescence, primary screen (AID 1153); conditions: higher = more signal;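 also: score merges spot fluorescence with signal-to-noise ratio from the scanned slide images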
[3] = plasmodial surface anion channel blockers, osmotic lysis – cell-based, P. falciparum Indochina, OD700, 1 h, primary screen (AID 1154); conditions: P. falciparum Indochina infected RBC osmotic lysis, higher = more signal, called active from +8 up or from −8 down
[4] = plasmodial surface anion channel blockers, osmotic lysis – cell-based, P. falciparum Indochina, OD700, 2 h, primary screen (AID 1155);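 also: lysis reports solute entry through the parasite surface anion channel PSAC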; conditions: P. falciparum Indochina infected erythrocytes, higher = more signal, called active from +8 up or from −8 down
[5] = changes in parasitized red cell lysis, either direction – P. falciparum Indochina, OD700, 3 h, PSAC antagonist project, primary screen (AID 1156); conditions: P. falciparum-infected erythrocytes, osmotic lysis, higher = more signal, called active from +8 up or from −8 down
[6] = plasmodial surface anion channel blockers, osmotic lysis – cell-based, P. falciparum Indochina, OD700, 18 h, primary screen (AID 1157); conditions: P. falciparum Indochina infected erythrocytes, osmotic lysis OD700, 18 h; higher = more signal, called active from +8 up or from −8 down
[7] = S6 kinase pathway phospho-S6 level changes – cell-based, A549, cytoblot, luminescence, serum-stimulated, primary screen (AID 1158); conditions: 5 h, higher = more signal;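 also: serum-stimulated A549 lung adenocarcinoma cells; signal is phosphorylated S6 detected by cytoblot immunostaining with HRP secondary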
[8] = molecular target: NADPH oxidase 2 (Homo sapiens) (UniProt P04839); assay: compounds shifting NOX2 Amplex Red fluorescence – cell-based, HEK293-NOX2, PMA-stimulated, NOX inhibitor project, primary screen (AID 1159); conditions: 45 min, higher = more signal, called active from +8 up or from −8 down; also: test concentration not given here
Sequence of NADPH oxidase 2 (Homo sapiens) (P04839 whole entry, looked up): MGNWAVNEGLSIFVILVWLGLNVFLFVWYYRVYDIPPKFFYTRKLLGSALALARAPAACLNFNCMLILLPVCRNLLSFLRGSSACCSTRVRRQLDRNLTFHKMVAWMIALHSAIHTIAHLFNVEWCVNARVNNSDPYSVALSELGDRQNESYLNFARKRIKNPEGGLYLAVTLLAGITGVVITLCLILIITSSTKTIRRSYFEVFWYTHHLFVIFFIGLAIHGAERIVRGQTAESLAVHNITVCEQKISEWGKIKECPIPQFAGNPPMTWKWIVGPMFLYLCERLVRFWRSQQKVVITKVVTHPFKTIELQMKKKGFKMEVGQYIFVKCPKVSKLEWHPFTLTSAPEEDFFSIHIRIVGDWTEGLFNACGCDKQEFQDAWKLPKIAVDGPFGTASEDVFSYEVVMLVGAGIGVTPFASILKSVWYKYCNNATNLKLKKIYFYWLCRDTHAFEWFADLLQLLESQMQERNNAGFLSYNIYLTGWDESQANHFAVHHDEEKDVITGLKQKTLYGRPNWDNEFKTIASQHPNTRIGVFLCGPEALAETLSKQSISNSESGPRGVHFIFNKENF

[9] = molecular target: NADPH oxidase 4 (Homo sapiens) (UniProt Q9NPH5); assay: compounds shifting NOX4 Amplex Red fluorescence – cell-based, HEK293-NOX4, tetracycline-induced, NOX inhibitor project, primary screen (AID 1160); conditions: HEK293-NOX4, Amplex Red H2O2 fluorescence, 45 min; higher = more signal, called active from +8 up or from −8 down
Sequence of NADPH oxidase 4 (Homo sapiens) (Q9NPH5 whole entry, looked up): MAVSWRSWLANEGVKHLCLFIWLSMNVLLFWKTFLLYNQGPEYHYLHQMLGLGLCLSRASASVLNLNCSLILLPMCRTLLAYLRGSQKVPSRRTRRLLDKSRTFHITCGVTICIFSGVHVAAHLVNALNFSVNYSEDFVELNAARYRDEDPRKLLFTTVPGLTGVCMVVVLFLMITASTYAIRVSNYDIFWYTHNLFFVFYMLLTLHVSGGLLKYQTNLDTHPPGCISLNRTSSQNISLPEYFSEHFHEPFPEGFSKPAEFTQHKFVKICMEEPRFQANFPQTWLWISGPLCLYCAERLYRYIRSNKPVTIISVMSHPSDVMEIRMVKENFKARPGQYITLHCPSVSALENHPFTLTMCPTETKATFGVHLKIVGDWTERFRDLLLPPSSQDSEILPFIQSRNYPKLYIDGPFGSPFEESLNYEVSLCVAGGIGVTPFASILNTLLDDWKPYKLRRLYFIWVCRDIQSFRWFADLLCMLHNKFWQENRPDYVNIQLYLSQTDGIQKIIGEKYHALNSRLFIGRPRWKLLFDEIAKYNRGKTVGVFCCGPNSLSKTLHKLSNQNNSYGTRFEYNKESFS

[10] = molecular target: NADPH oxidase 5 (Homo sapiens) (UniProt Q96PH1); assay: compounds shifting NOX5 Amplex Red fluorescence – cell-based, HEK293-NOX5, NOX inhibitor project, primary screen (AID 1161); conditions: HEK293-NOX5, ionomycin, 45 min, higher = more signal
Sequence of NADPH oxidase 5 (Homo sapiens) (Q96PH1 whole entry, looked up): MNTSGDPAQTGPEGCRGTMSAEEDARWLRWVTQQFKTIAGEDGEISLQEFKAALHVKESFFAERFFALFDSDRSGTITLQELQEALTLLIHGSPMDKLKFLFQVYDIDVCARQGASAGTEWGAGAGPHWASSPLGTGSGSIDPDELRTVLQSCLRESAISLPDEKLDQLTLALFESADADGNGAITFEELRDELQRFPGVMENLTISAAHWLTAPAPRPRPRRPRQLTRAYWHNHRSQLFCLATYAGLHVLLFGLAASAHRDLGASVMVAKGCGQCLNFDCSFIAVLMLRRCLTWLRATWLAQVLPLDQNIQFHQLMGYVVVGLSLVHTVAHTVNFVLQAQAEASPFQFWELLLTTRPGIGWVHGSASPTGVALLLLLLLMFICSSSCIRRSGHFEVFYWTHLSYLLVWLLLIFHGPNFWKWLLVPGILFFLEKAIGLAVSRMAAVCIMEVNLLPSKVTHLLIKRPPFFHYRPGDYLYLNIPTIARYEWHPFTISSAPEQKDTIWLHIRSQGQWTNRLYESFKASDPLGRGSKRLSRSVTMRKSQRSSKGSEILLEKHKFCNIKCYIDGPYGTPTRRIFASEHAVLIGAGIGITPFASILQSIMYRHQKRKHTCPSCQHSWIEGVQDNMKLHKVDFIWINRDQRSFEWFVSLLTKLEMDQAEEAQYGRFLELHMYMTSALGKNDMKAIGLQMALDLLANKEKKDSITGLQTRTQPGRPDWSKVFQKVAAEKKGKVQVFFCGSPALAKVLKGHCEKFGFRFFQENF

[11] = compound effects on lung adenocarcinoma cell viability – A549, calcein-AM fluorescence, 48 h, basal, profiling panel (AID 1162); conditions: higher = more signal; also: test concentration not given here
[12] = compound effects on differentiated 3T3-L1 adipocyte viability – cell-based, 3T3-L1 adipocytes, calcein-AM fluorescence, 48 h, basal, profiling panel (AID 1163); conditions: 3T3-L1 adipocytes viability, higher = more signal; also: test concentration not given here
[13] = compound effects on hepatocellular carcinoma cell viability – HepG2, calcein-AM fluorescence, 48 h, basal, profiling panel (AID 1164); conditions: higher = more signal; also: test concentration not given here
[14] = compound effects on multiple myeloma cell viability – MM1S, calcein-AM fluorescence, 48 h, basal, profiling panel (AID 1165); conditions: higher = more signal; also: test concentration not given here
[15] = calcein-AM signal in unstimulated myeloma cells – cell-based, calcein-AM fluorescence, 48 h, PK04 Diversity Set, profiling panel (AID 1166); conditions: RPMI8226 myeloma viability, higher = more signal;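 also: cells grown under basal conditions without added stimulus; test concentration not given here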
[16] = JC-1 mitochondrial signal, unstimulated HepG2 cells – cell-based, JC-1 fluorescence, 24 h, 100 nL compound, profiling panel (AID 1167); conditions: HepG2 mitochondrial potential, higher = more signal; also: test concentration not given here
[17] = JC-1 mitochondrial signal, unstimulated adipocytes – cell-based, JC-1 fluorescence, 3T3-L1 adipocytes, 24 h, 100 nL compound, profiling panel (AID 1168); conditions: JC-1 mitochondrial fluorescence, higher = more signal, called active from +8 up or from −8 down; also: test concentration not given here
[18] = JC-1 mitochondrial signal, unstimulated myeloma cells – cell-based, JC-1 fluorescence, RPMI8226, 24 h, 100 nL compound, profiling panel (AID 1169); conditions: JC-1 mitochondrial potential fluorescence, higher = more signal; also: test concentration not given here
[19] = JC-1 mitochondrial signal, unstimulated MM1S myeloma – cell-based, JC-1 fluorescence, 24 h, 100 nL compound, profiling panel (AID 1170); conditions: MM1S mitochondrial potential, higher = more signal; also: test concentration not given here
[20] = resazurin metabolic signal in A549 cells – cell-based, resazurin fluorescence, 24 h, PK04 Diversity Set, profiling panel (AID 1171); conditions: A549 viability, higher = more signal, called active from +8 up or from −8 down; also: test concentration not given here

Row | SMILES | z-score [1] | composite z-score [2] | z-score [3] | z-score [4] | z-score [5] | z-score [6] | z-score [7] | z-score [8] | z-score [9] | z-score [10] | z-score [11] | z-score [12] | z-score [13] | z-score [14] | z-score [15] | z-score [16] | z-score [17] | z-score [18] | z-score [19] | z-score [20]
1 | O=C1OCCC=C[C@H]2OC34C=CCN(c5ccc(Cl)cc5)C(=O)[C@H]3N(CCCO)C(=O)[C@@H]4C12 (stereo not given in full) | 0.565 (inactive) | -0.221 | 0.991 (inactive) | -0.131 (inactive) | 0.319 (inactive) | -0.652 (inactive) | 1.61 | 0.736 (inactive) | -0.818 (inactive) | 0.215 | 0.0676 | 1.95 | -0.517 | 0.435 | -1.16 | -0.00501 | 0.272 (inactive) | -0.21 | 0.162 | -0.797 (inactive)
2 | CCCNC(=O)[C@@H]1c2ccccc2C(=O)N(Cc2ccccc2OC)[C@H]1c1ccc(CO)cc1 | 0.0817 (inactive) | -0.0011 | 2.32 (inactive) | 0.117 (inactive) | 0.297 (inactive) | 0.0117 (inactive) | -0.439 | 0.802 (inactive) | 0.998 (inactive) | 0.686 | 2.28 | -0.272 | 1.52 | 0.513 | 0.349 | 1.67 | 0.776 (inactive) | 0.182 | -0.565 | -0.0906 (inactive)
3 | CC(C)[Si](C#C[Si](C(C)C)(C(C)C)C(C)C)(O[C@H](C)c1cn(Cc2ccccc2)nn1)C(C)C | 1.82 (inactive) | 0.0509 | -0.0395 (inactive) | 0.0422 (inactive) | -0.915 (inactive) | 0.0635 (inactive) | -0.217 | 0.667 (inactive) | -0.748 (inactive) | -2.82 | 1.25 | -0.425 | 0.592 | 0.636 | -1.67 | 1.92 | -0.367 (inactive) | 0.0518 | -0.542 | 0.236 (inactive)
4 | [N-]=[N+]=NCc1ccccc1[C@@H]1OC(c2ccc(OCCCO)cc2)=N[C@]1(CCS(=O)(=O)c1ccccc1)C(=O)N1CCCCC1 | 0.323 (inactive) | 0.522 | 22.8 (active) | 7.3 (inactive) | 1.59 (inactive) | 1.06 (inactive) | 0.34 | 0.196 (inactive) | 1.19 (inactive) | 2 | 1.26 | -0.418 | 1.43 | -0.504 | -0.0169 | -0.132 | -0.159 (inactive) | -0.653 | -1.87 | -0.182 (inactive)
5 | CC#CC(=O)Oc1ccc(Br)cc1C=CC(=O)OCC | -1.17 (inactive) | 0.0386 | 25.5 (active) | 7.06 (inactive) | -0.189 (inactive) | 1.37 (inactive) | -0.27 | -1.86 (inactive) | -2.68 (inactive) | 0.227 | -2.1 | -1.04 | -2.88 | -3.18 | -4.08 | -1.65 | -0.315 (inactive) | -0.583 | -1.84 | -0.685 (inactive)
6 | CC(C)=CCCC(C)=CC(O)C1C=CC2C(=O)N(c3ccccc3)C(=O)C2N1Nc1ccc(C(C)C)cc1 (stereo not given) | -0.843 (inactive) | 0.201 | 0.934 (inactive) | 0.219 (inactive) | 0.391 (inactive) | 0.729 (inactive) | -0.765 | -1.11 (inactive) | -1.15 (inactive) | -1.34 | -1.27 | -0.276 | -0.964 | 0.105 | -0.589 | -1.09 | -0.696 (inactive) | 0.465 | 1.06 | 0.38 (inactive)
7 | CCCCCCCCCCC(O)C1C=CC2C(=O)NC(=O)C2N1Nc1ccc(Cl)cc1Cl (stereo not given) | -2.32 (inactive) | 0.335 | 4.61 (inactive) | 2.51 (inactive) | -1.75 (inactive) | 1.78 (inactive) | -0.428 | 0.684 (inactive) | -1.86 (inactive) | -0.838 | -4.55 | 0.061 | -3.5 | -3.8 | -4.21 | -3.53 | -0.354 (inactive) | -0.931 | -1.08 | -1.52 (inactive)
8 | C=CCC(OC(C)=O)[C@@H]1[C@@H](N(Cc2ccc(-c3cccc(C(F)(F)F)c3)o2)C(=O)Cc2ccc(OC)cc2)c2cc(OCCCO)ccc2N1C(=O)c1ccc2ccccc2c1 (stereo not given in full) | 0.0395 (inactive) | 0.0191 | 1.35 (inactive) | 1.01 (inactive) | 2.68 (inactive) | 0.898 (inactive) | 0.388 | -2.68 (inactive) | -1.99 (inactive) | -1.9 | -0.138 | 1.13 | -0.589 | 0.269 | -0.738 | 2.15 | -0.75 (inactive) | -0.442 | 0.675 | -0.186 (inactive)
9 | CC[C@@H]1C=C(C(=O)O)[C@H](c2ccc(C)cc2)N1S(=O)(=O)c1ccc(C)cc1 | -0.557 (inactive) | 0.0582 | 1.08 (inactive) | 0.661 (inactive) | -0.245 (inactive) | 0.856 (inactive) | -0.362 | 0.587 (inactive) | -0.57 (inactive) | -1.24 | -0.795 | -0.235 | -0.997 | 0.0477 | 0.365 | 0.0562 | 0.348 (inactive) | 0.637 | -0.643 | 0.357 (inactive)
